Assay outcomes deposited in PubChem BioAssay by National Center for Advancing Translational Sciences (NCATS).
Hits are enriched below; roughly 3% of the tested compounds scored in any of these assays.
HEK293 cAMP ctrl: raises cAMP in parental HEK293 cells, TSHR agonist counter-screen; parental HEK293 CNG cAMP sensor, membrane potential fluorescence; AID 938; Potency, µM (top dose mostly 57.1 µM), without a hit: top-dose activation, most hits filed as activators; 73,000 tested, 2.5% active; further: potency means the concentration at half of the fitted maximal effect; % of control where 0% means no effect; nearly all actives have a fitted effect of over 55% in size
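Parental HEK 293 cells stably expressing a modified CNG channel (no TSHR) report cAMP rise as membrane depolarization. Membrane potential dye with 100 uM RO 20-1724 was loaded for 60 min at room temperature, then compound added for 30 min; fluorescence read at 590 nm.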
TSHR agonist: TSH receptor (human) agonism. P16473. HEK293-CNG-TSHR cells (CNG channel as cAMP sensor), membrane potential dye, cAMP. Potency, µM (highest dose often 57.1 µM), without a hit: at the top dose activation, actives largely listed as activators. 73,000 tested, 0.48% active. AID 926; active means well fitted activation curve with a large enough effect in the main read-out, with a control signal flat, not every such curve was filed as active; inconclusive means small, poorly fitted or top-dose-only effect, or a change in a side signal; inactive means no such curve, though single readings can be large or run the other way; % of control where 0% means no effect;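 further: the control signal comes from parental cells without the receptor; potency means the concentration at half of the fitted maximal effect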
Target sequence (P16473 whole entry, looked up): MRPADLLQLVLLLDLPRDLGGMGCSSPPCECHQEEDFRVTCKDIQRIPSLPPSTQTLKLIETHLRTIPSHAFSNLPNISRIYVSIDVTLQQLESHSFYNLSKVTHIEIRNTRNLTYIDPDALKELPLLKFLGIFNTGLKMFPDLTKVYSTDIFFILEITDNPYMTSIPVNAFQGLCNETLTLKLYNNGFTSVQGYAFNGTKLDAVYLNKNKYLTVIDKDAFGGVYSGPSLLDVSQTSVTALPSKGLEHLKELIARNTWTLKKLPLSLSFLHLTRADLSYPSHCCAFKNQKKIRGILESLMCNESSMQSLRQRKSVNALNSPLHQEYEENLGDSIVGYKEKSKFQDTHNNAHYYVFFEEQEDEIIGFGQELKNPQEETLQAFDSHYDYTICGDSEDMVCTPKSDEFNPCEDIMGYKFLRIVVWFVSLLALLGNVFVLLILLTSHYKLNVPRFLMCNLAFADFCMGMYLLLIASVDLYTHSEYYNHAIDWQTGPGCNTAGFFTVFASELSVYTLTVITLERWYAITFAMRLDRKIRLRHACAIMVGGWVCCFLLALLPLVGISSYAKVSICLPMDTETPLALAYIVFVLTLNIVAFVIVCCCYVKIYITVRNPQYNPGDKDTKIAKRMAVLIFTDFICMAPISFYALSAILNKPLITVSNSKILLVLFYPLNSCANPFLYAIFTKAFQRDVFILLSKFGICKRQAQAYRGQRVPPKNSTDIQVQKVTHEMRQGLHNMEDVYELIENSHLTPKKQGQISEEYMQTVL
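HEK 293 cells stably expressing TSHR and a modified CNG channel, with CNG-only parental cells as counterscreen, were preloaded 60 min at room temperature with membrane potential dye containing 100 uM RO 20-1724. Compound exposure was 30 min, and depolarization was read as fluorescence at 590 nm.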
Ub-GFP proteasome: proteasome inhibitors stabilizing ubiquitin-GFP reporter. Ubiquitin-GFP reporter cells, proteasome inhibition, GFP fluorescence; response scale: untreated = 0%, 10 µM MG-132 = 100%. Potency, µM (top dose mostly 45.9 µM), without a hit: top-dose activation (GFP accumulation), most hits filed as activators. 67,000 tested, under 10 active. AID 526; active means well fitted activation curve with a large enough effect, not every such curve was filed as active; inconclusive means small, poorly fitted or top-dose-only effect, or another doubt; inactive means no such curve, though single readings can be large or run the other way; further: potency means the concentration at half of the fitted maximal effect
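GFP accumulation read-out: laser plate cytometry counting ubiquitin(G76V)-GFP-expressing U2OS cells after 4 hr compound exposure at 37 °C. Titrations spanned 46 uM to 2.9 nM; 0% = basal, 100% = 10 uM MG-132; concentration-response curves fitted.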
GFP derepression: derepresses silenced GFP locus in mouse C127i cells; mouse C127i GFP locus derepression, cytometry, 30 h; Potency, µM (highest dose often 46.1 µM), for the others: top-dose GFP derepression (activation); 68,000 tested, 0.09% active; AID 597; further: % of control where 0% means no effect
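Derepression screen: silenced CMV-GFP reporter in murine C127i cells, 30 h compound incubation at 37 C, washed cells imaged by laser-scanning cytometer to enumerate GFP-expressing objects of 20 to 120 um.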
HBB splicing: modulators of hemoglobin beta chain splicing. AID 925. HBB splicing reporter cell assay, activation; EGFP reporter with mutant IVS2-654 intron; response scale: normalised to 500 nM splice-correcting PNA. 65,000 tested, 0.06% active. Potency, µM (titrated, usually from 46.1 µM), without a hit: at the highest dose activation, actives largely listed as activators; further: potency means the concentration at half of the fitted maximal effect; 0% is about no effect
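Compounds were applied for 2 days to HeLa EGFP-654 cells, 500/well in Optimem with 2% FCS. The reporter's EGFP is disrupted by mis-splicing of beta-globin intron IVS2-654. Readout: summed well GFP fluorescence from 488 nm laser scanning; reference was 500 nM antisense […] 654 PNA.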
The depositor's hits bear a star; ? = inconclusive; · = not tested or not shown; [ ] = another dose, or the depositor's remark. Unless noted, the call rests on the fitted dose curve; in most records, active means well fitted curve in the direction sought with a large enough effect; inconclusive means small, poorly fitted or top-dose-only effect, or another doubt; inactive means no such curve, though single readings can be large; an effect the other way counts as inactive or inconclusive.

SMILES	HEK293 cAMP ctrl	TSHR agonist	Ub-GFP proteasome	GFP derepression	HBB splicing
Cc1cc(C(=O)CSc2nnc(-c3ccco3)o2)c(C)n1-c1ccc2c(c1)OCCO2	16µM*	?	0%	1%	0%[57.5 µM]
CCC(C)(c1ccc(C(=O)OC)s1)c1ccc(C(=O)OC)s1	20µM*	?	-10%	2%	1%[9.22 µM]
O=C(O)CSc1nnc(-c2ccccc2O)n1Cc1ccccc1	-6%	1%	-4%	0%	-1%
O=C(Nc1ccccc1)N1CCC2(CC1)CCN(C(=O)c1csnn1)CC2	28%	4µM*	-4%	0%[9.22 µM]	-1%
COC(=O)[C@@]1(Cc2ccc(F)cc2)[C@H]2c3cc(C(=O)N4CCCC4)n(Cc4ccc(C(F)(F)F)nc4)c3C[C@H]2CN1C(=O)c1ccccc1	?	?	·	·	0%
COC(=O)C1(Cc2ccccc2)C=C2C(=C(c3ccccc3)C(=O)C2C)CN1 (stereo not given)	32µM*	?	·	·	1%
CCCCOc1ccc(S(=O)(=O)n2c(C)nc3ccccc32)cc1	3.2µM*	?	-14%[9.17 µM]	0%	1%[0.0738 µM]
COC(=O)C/C=C\[C@@H](C)[C@@H](/C=N\OC[C@@H](C)[C@H](OCc1ccccc1)C(C)C)OC	21%[11.4 µM]	4%[11.4 µM]	·	·	0%[9.22 µM]
Cc1nonc1NC(=O)CSc1nc2cc(Cl)ccc2c2c1CCCC2	?	?	-1%	5%	0%
CC(C)C(NC(=O)c1ccccc1NC(=O)c1ccco1)C(=O)O (stereo not given)	32µM*	?	4%	2%	0%
COc1ccc(C(=O)N2CCC[C@@]3(CCN(c4ccncc4)C3)C2)cc1	11%	20%	-12%	-1%[9.22 µM]	1%
Cc1cc(-n2c(C)cc(C(=O)CSc3nnc4sc5ccccc5n34)c2C)no1	2%	5%	2%	-1%	0%
CCCCCCCCCC(=O)N[C@@H](CN1CCOCC1)[C@@H](O)c1ccccc1	24%	11%	5%	-1%	0%
Cc1cnc(CNc2nc(-c3ccc(C(=O)N(C)C)cc3)nc3ccccc23)cn1	-2%	28%	2%	3%[9.22 µM]	0%
CCOC(=O)c1sc(NC(=O)CSc2nnc(C)s2)c(C(=O)OCC)c1C	13µM*	?	-5%	-2%	·
COC(=O)[C@@]1(C)C=C[C@@H](Cc2ccccc2)N1C(=O)c1ccccc1	20µM*	?	·	·	-1%
CCc1ccc(-c2cn(-c3nc(C)cc(C)n3)c(=N)o2)cc1	25µM*	?	·	2%	3%[0.369 µM]
Cc1ccc2cc(C#N)c(NCCNC(=O)C3CCC3)nc2c1C	28%	·	1%	0%	·
Nn1c(SCC(=O)NC2CCCc3ccccc32)nnc1-c1cccs1 (stereo not given)	0.2µM*	?	1%	1%	0%[57.5 µM]
Cc1nc(SCC(=O)Nc2ccc3c(c2)OCCO3)c2oc3ccccc3c2n1	20%	4µM*	-2%	0%	-2%[57.5 µM]
c1ccc(CN(Cc2ccco2)C(c2ccncc2)c2nnnn2C2CCCC2)cc1 (stereo not given)	10µM*	?	2%	-4%	0%
CCC(=O)Nc1nonc1-c1nc2ccccc2n1N(C(=O)CC)C(=O)CC	9%	6%[11.4 µM]	-1%	4%	1%
COc1ccc(CNc2ncncc2-c2ccc(N(C)C)cc2)c(OC)c1	?	?	-6%	-1%[9.22 µM]	0%
CCc1c2c(nc3ccc(OC)cc13)COC2	11%	25%	·	·	6%
CCn1c(C(=O)N2CCC(C(=O)NCCCSC3CCCCC3)CC2)cc2sccc21	16µM*	?	-2%	0%	0%
SMILES	HEK293 cAMP ctrl	TSHR agonist	Ub-GFP proteasome	GFP derepression	HBB splicing
CCC/C=C(\CCC)C(NC(=O)c1ccccc1)c1ccc(C(=O)OC)cc1 (stereo not given)	3.2µM*	?	·	·	2%
CCC(c1nnnn1C1CCCCC1)N1CCN(C2CCCC2)CC1 (stereo not given)	5µM*	?	0%	3%	·
CC1(C)O[C@@H]2O[C@H]([C@@H]3COC(C)(C)O3)[C@H](N)[C@H]2O1	5%[11.4 µM]	3%[11.4 µM]	-4%[9.17 µM]	0%[9.22 µM]	1%[9.22 µM]
N#Cc1c(NC(=O)CSC2=NCCS2)sc2c1CCCC2	?	?	6%	0%	·
O=C1CSC(c2cn(-c3ccccc3)nc2-c2cc3ccccc3oc2=O)N1Cc1ccco1 (stereo not given)	29%	·	-7%	-3%	2%
NC(=O)CSc1cn(CCNC(=O)c2cccs2)c2ccccc12	8%	32µM*	-4%	·	0%
O=C(O)CN(CCN(CC(=O)O)CC(=O)O)CC(=O)O.[Cu]	-8%[11.4 µM]	-2%[11.4 µM]	-2%[9.17 µM]	-6%[9.22 µM]	3%[9.22 µM]
COc1cccc(Nc2ncc3nc(-c4ccccc4)c(=O)n(Cc4cccs4)c3n2)c1	25%	7%	0%	-2%[9.22 µM]	7%
Cc1cc(C)n(-c2ccc(C(=O)OCc3nnc(-c4ccccc4)o3)cc2)n1	32µM*	?	-2%	-5%	0%[57.5 µM]
Cc1ccnc(SCC(=O)Nc2sc3c(c2C#N)CCCC3)n1	20µM*	?	-2%	-1%	2%
O=C(NCc1ccccc1)[C@@H]1C[C@H]1[C@@H](NP(=O)(c1ccccc1)c1ccccc1)c1ccccc1	?	?	·	·	1%
CN(C)c1ccc(C(c2nnnn2C(C)(C)C)N2CCc3ccccc3C2)cc1 (stereo not given)	16µM*	?	-4%	0%	·
Cc1cccn2c(=O)c(/C=C(\C#N)S(=O)(=O)c3ccccc3)c(N3CCN(C)CC3)nc12	·	·	·	4%[20.6 µM]	·
O=C1Nc2ccccc2C1(O)Cc1ccncc1 (stereo not given)	5%	-2%	-4%	2%	3%
Cc1ccc(-c2nnn(CC(=O)Nc3cccc4cccnc34)n2)o1	25µM*	?	2%	1%	·
C[C@H]1CN(S(=O)(=O)c2cccc3cnccc23)CCN1	-16%	3%	4%	-2%	3%
C[C@H]1[C@H](C)CC[C@@]2(C(=O)O)CC[C@]3(C)C(=CC[C@H]4[C@@]5(C)C[C@@H](O)[C@H](O)[C@@](C)(CO)[C@@H]5CC[C@@]43C)[C@@H]12	?	?	1%	-4%[9.22 µM]	·
COc1ccc(CCNC[C@H](O)c2ccc(O)cc2)cc1OC	?	?	1%	-2%	0%
O=C(COc1ccccc1)Nc1ccccc1N1CCN(c2ccc(F)cc2)CC1	7.9µM*	?	3%	-2%	·
